Assay outcomes from PubChem.
S1P1 ag – S1P1 (human) receptor agonism; P21453; S1P1 agonist cell-based reporter assay; activation, % at 4.5 µM; hit rate 1.5% among 16,000; in the data active = activation above about 80%
KOR antag MB – antagonists of human kappa opioid receptor OPRK1, Maybridge library | P41145 | OPRK1 cells, antagonist mode, fluorescence readout | inhibition, % at 9 µM | hit rate 0.4% among 16,000; in the data active = inhibition above about 50%
TLR4 MyD88 blk – blocks binding of human TLR4 to MyD88; O00206; Cell-based TLR4-MyD88 binding inhibition assay; inhibition, % at 10 µM; hit rate 0.06% among 16,000; in the data active = inhibition above about 45%
rat GALR2 agon – activates the rat galanin receptor 2; hit rate 0.5% among 16,000; activation, % at 10 µM; cell-based GALR2 agonist screen; in the data active = activation above about 15%
Target sequence (O08726 whole entry, looked up): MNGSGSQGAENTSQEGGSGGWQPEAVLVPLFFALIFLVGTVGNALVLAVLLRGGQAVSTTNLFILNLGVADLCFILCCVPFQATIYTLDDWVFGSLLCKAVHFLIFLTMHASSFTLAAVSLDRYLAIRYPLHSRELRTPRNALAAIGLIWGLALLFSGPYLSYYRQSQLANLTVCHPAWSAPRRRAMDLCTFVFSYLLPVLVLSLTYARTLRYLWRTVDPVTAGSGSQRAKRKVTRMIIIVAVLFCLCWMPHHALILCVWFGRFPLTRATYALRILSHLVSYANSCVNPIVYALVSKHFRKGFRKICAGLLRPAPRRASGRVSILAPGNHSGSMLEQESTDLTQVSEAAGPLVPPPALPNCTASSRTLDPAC
Numbers without * were called inactive. Only some compounds are listed: those with a hit (about 2.5% of all), similar ones and a draw of the others.

SMILES	S1P1 ag	KOR antag MB	TLR4 MyD88 blk	rat GALR2 agon
Cc1c([N+](=O)[O-])cc2c(c1[N+](=O)[O-])C(C)(C)CC2(C)C	102*	8	2	-11
N#CC(C#N)=Cc1ccsc1	-5	6	1	-2
COc1cc2c(cc1OC)[C@@H]1C(=O)c3ccc4c(c3O[C@@H]1CO2)C[C@H](C(C)C)O4	110*	-3	-11	-11
Nc1c([N+](=O)[O-])cncc1[N+](=O)[O-]	111*	20	6	-4
CN(C)Cc1c[nH]c2ccc(OCc3ccccc3)cc12	2	24	-9	-5
CC12C=CC(=O)C=C1CCC1C2CCC2(C)C(=O)CCC12 (centres undefined)	2	19	12	-2
O=[N+]([O-])/C=C/c1ccc(OCc2ccccc2)cc1	22	62*	-6	-9
CNCC(O)c1ccc([N+](=O)[O-])cc1 (centres undefined)	-8	-23	-3	-7
